An excerpt weighted towards active compounds, which were near 7.6% of everything screened.
TSHR ag: TSH receptor (human) agonism; P16473; HEK293-CNG-TSHR cells (CNG channel as cAMP sensor), membrane potential dye, cAMP; Potency, µM (series often up to 57.1 µM), for the others: top-dose activation, actives largely listed as activators; 73,000 tested, 0.48% active; AID 926; active = well fitted activation curve with a large enough effect in the main read-out, with a control signal flat, not every such curve was filed as active; inconclusive = small, poorly fitted or top-dose-only effect, or a change in a side signal; inactive = no such curve, though single readings can be large or run the other way; % of control where 0% means no effect;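 note: the control signal comes from parental cells without the receptor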
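HEK 293 cells stably expressing TSHR and a cAMP-gated CNG channel; parental CNG-only cells as counterscreen. Cells preloaded 60 min with membrane potential dye plus 100 uM RO 20-1724, then compound 30 min; fluorescence read at 590 nm.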
Tau fil binding: binds recombinant human tau filaments | 71,000 tested, 2% active | AID 596 | Potency, µM (highest dose often 57.1 µM), inactives show at the top dose activity change, negative = inhibition | recombinant tau filaments, thioflavin S fluorescence, 15 h; filaments grown with octadecylsulfate alongside compound | P10636;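 note: % is set by controls: 0 for no effect and ±100 for the full control effect; actives lower thioflavin S fluorescence by blocking filaments or displacing dye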
Target sequence (P10636 whole entry, looked up): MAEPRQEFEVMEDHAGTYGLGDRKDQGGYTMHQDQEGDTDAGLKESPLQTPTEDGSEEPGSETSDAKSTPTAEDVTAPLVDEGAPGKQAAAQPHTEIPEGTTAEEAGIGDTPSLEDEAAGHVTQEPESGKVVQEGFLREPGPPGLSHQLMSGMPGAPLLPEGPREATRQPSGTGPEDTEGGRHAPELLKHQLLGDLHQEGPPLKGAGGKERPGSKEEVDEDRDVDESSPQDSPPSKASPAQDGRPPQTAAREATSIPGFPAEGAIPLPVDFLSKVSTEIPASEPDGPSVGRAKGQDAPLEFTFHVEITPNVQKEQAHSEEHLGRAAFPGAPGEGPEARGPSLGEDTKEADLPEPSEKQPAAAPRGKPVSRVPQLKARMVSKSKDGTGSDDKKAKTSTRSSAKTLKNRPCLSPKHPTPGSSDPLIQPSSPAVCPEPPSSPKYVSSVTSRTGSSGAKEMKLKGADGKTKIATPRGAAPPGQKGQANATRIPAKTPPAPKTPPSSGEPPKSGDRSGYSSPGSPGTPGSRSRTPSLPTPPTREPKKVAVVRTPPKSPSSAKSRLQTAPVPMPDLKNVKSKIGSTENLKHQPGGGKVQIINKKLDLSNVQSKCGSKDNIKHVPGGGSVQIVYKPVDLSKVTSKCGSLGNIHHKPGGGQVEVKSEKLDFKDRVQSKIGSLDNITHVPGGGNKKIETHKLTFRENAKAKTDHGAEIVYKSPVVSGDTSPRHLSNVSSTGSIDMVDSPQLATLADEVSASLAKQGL
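Recombinant tau protein (human, 1 uM final) plus 30 uM ODS in HEPES pH 7.4 with NaCl, DTT and thioflavine S. Compound present from the start; fluorescence at 510 nm after 15 h, 37 C.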
CRE Fsk mod: alters forskolin-stimulated CRE reporter signaling in CHO cells; CHO CRE-bla reporter (cAMP response element driving beta-lactamase), forskolin EC10, beta-lactamase ratio; Potency, µM (highest dose often 38.2 µM), for the others: at the top dose activity change, negative = inhibition, hits mostly activators; 71,000 tested, 2.5% active; active = well fitted activation curve with a large enough effect in the signal ratio, with a control signal flat, not every such curve was filed as active; inconclusive = small, poorly fitted or top-dose-only effect, or effect the other way, or a change in a side signal; the % refers to the signal ratio; note: % of control where 0% means no effect
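Titrated compounds plus EC10 NKH 477 on CHO CRE-bla cells, 3 h, 37 °C. CCF4, 2 h RT. Ratio 460/530 nm → AC50.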
ERK AVP block: blocks ERK signaling stimulated by vasopressin; AID 995; 72,000 tested, 0.99% active; Potency, µM (titrated, usually from 57.5 µM), for the others: at the top dose activity, negative = inhibition, hits mostly inhibitors; HEK293-V1b, vasopressin-stimulated pERK AlphaScreen; note: % is set by controls: 0 for no effect and ±100 for the full control effect; nearly all actives have a fitted effect of over 55% in size
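Phosphorylated ERK1/2 detected via AlphaScreen bead proximity in lysates of V1b-expressing HEK293 cells given 25 nM vasopressin for 5 min after 30 min compound exposure (37 °C). AC50 from Hill equation; basal DMSO 0%, vasopressin 100%.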
HEK293 cAMP ctrl: raises cAMP in parental HEK293 cells, TSHR agonist counter-screen; AID 938; Potency, µM (top dose mostly 57.1 µM), without a hit: top-dose activation, usual class: activators; 73,000 tested, 2.5% active; parental HEK293 CNG cAMP sensor, membrane potential fluorescence; note: % of control where 0% means no effect; nearly all actives have a fitted effect of over 55% in size
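Counterscreen for endogenous-receptor signalling: CNG-channel HEK 293 cells report cAMP rise by membrane depolarization. After 60 min dye equilibration with 100 uM RO 20-1724, compounds incubated 30 min before bottom-read fluorescence at 590 nm.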
An asterisk follows results filed as active; ? = inconclusive; · = no result shown; [ ] = another dose, or the depositor's remark. Unless noted, calls come from the whole dose curve; as a rule, active = well fitted curve in the direction sought with a large enough effect; inconclusive = small, poorly fitted or top-dose-only effect, or another doubt; inactive = no such curve, though single readings can be large; an effect the other way counts as inactive or inconclusive. Potency is the fitted concentration of half-maximal effect.

SMILES	TSHR ag	Tau fil binding	CRE Fsk mod	ERK AVP block	HEK293 cAMP ctrl
COCCN(C(=O)Cn1nnc2ccccc21)C(C(=O)NC1CCCC1)c1cccc(OC)c1OC (stereo not given)	?	-2.5%	-1.8%	4.8%	20µM*
FC(F)(F)c1ccccc1-c1cc(NCc2cccnc2)ncn1	10.4%	-2.7%	3.7%	2.1%	13.3%
COc1c(F)c(F)c(C(=O)Nc2ccc(NC(=O)c3ccco3)cc2)c(F)c1F	-8.4%	478.2%	-7.6%	-20.2%	-8.2%
CN1CCc2cc(NC(=O)Nc3cccnc3)ccc21	?	-14.2%	?	2.8%	?
O=Nc1c(-c2c(O)[nH]c3ccccc23)[nH]c2ccccc12	?	0.398µM*	?	10µM*	-104.8%
CC(=O)C1=C(O)C=C(c2ccco2)CC1c1ccco1 (stereo not given)	?	20µM*	0.7%	-29.3%	15.8µM*
N#CC(C#N)=c1ccc2c(c1)NC1(CCCCC1)N=2	?	-25.7%	?	15.8µM*	-65.4%
CCC(C)(C)NC(=O)C(c1ccccc1F)N(Cc1ccco1)C(=O)Cn1nnc2ccccc21 (stereo not given)	?	1.3%	-9.9%	-14.9%	15.8µM*
COc1ccc2c(C(=O)CN(C)C3CCCCC3)c[nH]c2c1	1.8%	25.1µM*	-6.8%	-20.1%	6.2%
Cn1cc(-c2nc3cnc(OCc4ccccc4)nc3n(CCC#N)c2=O)c2ccccc21	?	112.2%	?	6.3%	?
COCCNc1nc(-c2ccc(C(=O)N(C)C)cc2)nc2ccccc12	9.6%	-1.4%	?	5.7%	-13.9%
COc1ccc(OCc2nnc3n2N=C(c2ccc(C)cc2)CS3)cc1	?	16.5%	?	-24.1%	?
O=c1c(-c2ccc(Cl)cc2)nc2cnc(N3CCNCC3)nc2n1Cc1cccs1	-8.8%	3.16µM*	?	?	11.0%
COc1ccc(Nc2nc(N)nc(C(F)(F)F)n2)c(OC)c1	10.2%	-1.6%	12.6µM*	-22.1%	6.1%
c1ccc(-c2csc3ncn4cnnc4c23)cc1	4.9%	56.3%	?	6.31µM*	4.4%
CC(/C(O)=C(\C#N)c1nc2ccccc2n1C)N1C(=O)c2ccccc2C1=O (stereo not given)	1.0%	6.5%	2.6%	-22.7%	-1.8%
CCC[C@@H]1C[C@@]1(CCC)C(NC(=O)c1cccs1)c1ccc(Cl)cc1 (stereo not given in full)	?	-2.8%	0.1%	9.1%	?
O=C(O)Cc1cc2ccccc2nc1C(=O)O	-2.0%	-6.1%	-25.2%	2.3%	-2.9%
CCn1c(SCC(=O)N2CCCc3ccccc32)nc2ccccc2c1=O	?	10.5%	?	-4.4%	10µM*
CN1CCN(C(=O)c2cc(Cl)ccc2Cl)CC1	?	-3.7%	-2.3%	3.7%	31.6µM*
C/C(CCN1CCCc2nc(C)c(C)cc21)=N\O[C@@H](C)c1cc(-c2c(C)cc(C)cc2C)no1	3.5%[11.4 µM]	·	·	13.0%[11.5 µM]	12.6%[11.4 µM]
COC(=O)c1ccc(C(NC(=O)OCc2ccccc2)/C(F)=C/[C@@H](C)C(=O)N[C@@H](CO)Cc2ccccc2)cc1 (stereo not given in full)	11.1%	379.7%	-8.3%	-36.9%	2.5%
COc1cccc(C(=O)CSc2nnc(-c3cc(OC)c(OC)c(OC)c3)o2)c1	·	3.9%	?	6.6%	19.2%
C=CCSc1nc2c(c(=O)[nH]c(=O)n2C)n1Cc1ccc(C)cc1	5.6%	318.8%	2.51µM*	·	-3.9%
COc1cc(C(=O)Nc2nc(OC)c(-c3ccccc3)c(OC)n2)cc(OC)c1OC	1.4%	69.8%	?	-25.5%	-4.0%
SMILES	TSHR ag	Tau fil binding	CRE Fsk mod	ERK AVP block	HEK293 cAMP ctrl
Cc1[nH]nc(-c2ccc(O)cc2O)c1-c1ccc(Cl)cc1	-11.8%	-10.3%	?	?	-6.0%
CN(C)c1ncc2nc(-c3cccs3)c(=O)n(CCc3ccccc3)c2n1	-0.3%	197.5%	?	4.2%	21.8%
COc1ccc(CNC(=O)CS(=O)Cc2nc(-c3ccccc3C)oc2C)cc1 (stereo not given)	13.4%	13.0%	-10.4%	20µM*	28.0%
CCOc1ccc(NCc2nnc(SCC(=O)Nc3cc(C)on3)n2-c2ccccc2OC)cc1	-15.2%	-13.6%	-9.8%	-7.8%	-7.4%
C[C@@H](C(=O)N[C@@H](CO)Cc1ccccc1)[C@@H]1C[C@@]1(C)[C@@H](NC(=O)OCc1ccccc1)c1ccccc1	17.6%	-3.1%	-20.3%	-4.9%	-1.9%
COc1ccc(C)cc1NC(=O)CSc1nnc(-c2ccccn2)n1Cc1ccco1	?	21.1%	1.58µM*	-18.7%	10µM*
COc1cc(OC)c(Nc2cc(C)nc3nc(C)nn23)cc1Cl	12.7%	1.5%	7.94µM*	-20.2%	-5.4%
CCCCC1CN2C(CCC(C)C2c2ccc(Br)cc2)C(=O)O1 (stereo not given)	?	·	·	-8.9%[11.5 µM]	15.3%[11.4 µM]
COCCN1Cc2cccc(C(=O)Nc3cccc(OC)c3)c2C1=O	8.7%	23.5%	?	7.4%	-0.4%
O=C(CC(=O)N1CCN(c2ccccn2)CC1)Nc1ccc2nc3n(c(=O)c2c1)CCCCC3	-3.2%	20.2%	7.94µM*	-15.2%	-5.6%
CCN1C=C(Cc2cccs2)C2=C(C1)C(c1cccs1)C(C#N)=C(N)O2 (stereo not given)	?	3.98µM*	2.4%	20.6%	?
COc1ccc(CNc2nc(-c3ccccc3OC)nc3ccccc23)c(OC)c1	?	70.0%	10µM*	-14.4%	-40.5%
CCCCC#CC1C=CC(Oc2cc(OC)c(OC)c(OC)c2)C(CO)O1 (stereo not given)	-5.3%[11.4 µM]	·	·	17.0%[11.5 µM]	2.8%[11.4 µM]
COCCNC(=O)c1cc2c(=O)n3cccc(C)c3nc2n1C	3.6%	3.1%	?	·	0.6%
COCCn1c(=O)c(-c2ccc(OC)cc2)nc2cnc(Oc3ccc(OC)cc3)nc21	?	-10.1%	?	-10.4%	?
COc1ccc(-c2c(NC(C)=O)n(C)c3ccccc3c2=O)cc1	4.9%	1.5%	-0.3%	-7.7%	14.1%
CC1(C)C(OC(=O)CCC(=O)O)CC[C@]2(C)C1CC[C@@]1(C)C2C(=O)C=C2[C@@H]3C[C@@](C)(C(=O)O)CC[C@]3(C)CCC21C (stereo not given in full)	·	·	·	-5.2%	·
CC(CN(C)C)NC(=O)c1ccc(Cc2nc3ccccc3[nH]2)cc1 (stereo not given)	1.8%	·	·	·	-8.6%
CCCC(=O)Nc1nn(C)c2nc3cc(C)ccc3cc12	0.2%	-19.6%	?	14.9%	6.0%
CCOc1cc(CN2CCSCC2)ccc1O	?	7.2%[11.4 µM]	?	13.8%	0.0316µM*
COc1ccccc1C(=O)Nc1ccc(S(=O)(=O)N2CCOCC2)cc1	3.9%	-5.6%	?	-13.5%	7.8%
Cc1cc(NC(=O)CSc2ccc3nnc(-c4cccs4)n3n2)no1	-5.9%	-20.1%	10µM*	·	8.7%

High-throughput results (PubChem)
